Source: PubChem BioAssay (NCI)
Compounds without any hit were thinned out: in the full panel of roughly 83,000, 20% have a hit.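 Plates (96-well) were seeded with cells, treated with compound at one concentration, and incubated for 48 hours before percent growth was determined.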 The source made the active and inactive calls. The calls were made as follows: active = growth percent below 10; inactive = the rest.

How the values were obtained:
Assay in all cases: NCI-60 one-dose screen, 48 h (100 = growth as untreated, 0 = no growth, -100 = all killed)
Settings in all cases: 10 µM unless noted
SK-MEL-2 melanoma = test system: SK-MEL-2 melanoma
EKVX NSCLC = test system: EKVX NSCLC
SN12C renal = test system: SN12C renal
UO-31 renal = test system: UO-31 renal
TK-10 renal = test system: TK-10 renal
ACHN renal = test system: ACHN renal
CAKI-1 renal = test system: CAKI-1 renal
A498 renal = test system: A498 renal
CCRF-CEM leukemia = test system: CCRF-CEM leukemia
MOLT-4 leukemia = test system: MOLT-4 leukemia

Measured: growth

O=C(NC(=S)N1CCN(c2ncnc3c2cnn3-c2ccccc2)CC1)c1ccc(F)cc1
inactive: SK-MEL-2 melanoma 91.6% | EKVX NSCLC 86.2% | SN12C renal 64.9% | UO-31 renal 74.4% | TK-10 renal 140% | ACHN renal 79.6% | CAKI-1 renal 84.8% | A498 renal 124% | CCRF-CEM leukemia 63.2% | MOLT-4 leukemia 45.2%

COc1ccc(NC(=O)Cn2c(/C=C/c3cccc(OC)c3)nc3ccccc3c2=O)cc1
inactive: SK-MEL-2 melanoma 87.9% | EKVX NSCLC 79.6% | CAKI-1 renal 50.9% | CCRF-CEM leukemia 89.4% | MOLT-4 leukemia 97.4%
active: SN12C renal -24% | UO-31 renal -74.3% | TK-10 renal -42.9% | ACHN renal -61.4% | A498 renal -42.8%

O=C(NN1C(=O)/C(=C/C=C/c2ccc([N+](=O)[O-])o2)SC1=S)c1ccc([N+](=O)[O-])cc1
active: SK-MEL-2 melanoma -89.8% | EKVX NSCLC -97.8% | SN12C renal -99.9% | UO-31 renal -100% | TK-10 renal -98% | ACHN renal -100% | CAKI-1 renal -100% | A498 renal -95.8% | CCRF-CEM leukemia -37.2% | MOLT-4 leukemia -3.98%

Oc1ccc(Cl)c(Nc2ncnc3c2cnn3CC(Cl)c2ccc(Br)cc2)c1 (stereo not given)
inactive: SK-MEL-2 melanoma 84.8% | EKVX NSCLC 55.4% | SN12C renal 43.9% | UO-31 renal 21.3% | TK-10 renal 47.1% | CAKI-1 renal 18.3% | A498 renal 98.9% | CCRF-CEM leukemia 59.8% | MOLT-4 leukemia 34.7%
active: ACHN renal 8.02%

Cc1ccc(C2CC(c3ccc(NC(=O)Nc4ccccc4)cc3)=NN2c2ccc(S(N)(=O)=O)cc2)cc1 (stereo not given)
active: SK-MEL-2 melanoma -81.7% | EKVX NSCLC -95.1% | SN12C renal -91.6% | UO-31 renal -100% | TK-10 renal -81.4% | ACHN renal -100% | CAKI-1 renal -98.2% | A498 renal -93% | CCRF-CEM leukemia -17.7% | MOLT-4 leukemia -27.8%

Cn1cc(-c2cc(N)n3nc(-c4c[nH]c5ccccc45)cc3n2)c2cc(Cl)ccc21
active: SK-MEL-2 melanoma -64.6% | EKVX NSCLC -77% | SN12C renal -81.2% | UO-31 renal -80.1% | TK-10 renal -90.2% | ACHN renal -75.6% | CAKI-1 renal -63.6% | A498 renal -59.1% | CCRF-CEM leukemia -16.2% | MOLT-4 leukemia 6.43%

C=CC(=O)N1CCN(c2ccc3nc4c(nc3c2C(F)(F)F)C(=O)c2ncccc2C4=O)CC1
active: SN12C renal -44% | CCRF-CEM leukemia -17.5% | MOLT-4 leukemia -37.8%
inactive: SK-MEL-2 melanoma 39.8% | EKVX NSCLC 30.4% | UO-31 renal 35.7% | TK-10 renal 111% | ACHN renal 28.3% | CAKI-1 renal 36% | A498 renal 134%

Fc1ccc(Nc2nnc(-c3c[nH]c4ccccc34)o2)cc1
inactive: SK-MEL-2 melanoma 96.7% | EKVX NSCLC 56.5% | SN12C renal 56.2% | UO-31 renal 44.4% | TK-10 renal 123% | ACHN renal 77.5% | CAKI-1 renal 67.8% | A498 renal 133% | CCRF-CEM leukemia 16.3% | MOLT-4 leukemia 29.6%

O=C(CSc1nc2c(c(=O)[nH]1)CCCC2)Nc1ccccc1C(=O)O
inactive: SK-MEL-2 melanoma 98.9% | EKVX NSCLC 99.2% | SN12C renal 93.3% | UO-31 renal 82.3% | TK-10 renal 106% | ACHN renal 106% | CAKI-1 renal 89.5% | A498 renal 173% | CCRF-CEM leukemia 101% | MOLT-4 leukemia 99.3%

CC(C)(C)c1cc(-c2cc(-c3ccccc3)[nH]c(=O)c2C#N)cc(C(C)(C)C)c1
inactive: SK-MEL-2 melanoma 94.4% | EKVX NSCLC 34.2% | SN12C renal 30.7% | UO-31 renal 24.2% | TK-10 renal 27.6% | ACHN renal 23.3% | A498 renal 21.5% | CCRF-CEM leukemia 68.9% | MOLT-4 leukemia 70.9%
active: CAKI-1 renal -11.5%

CCCCCCCCc1ccc(C(=O)Nc2cccc(O)c2)cc1
inactive: SK-MEL-2 melanoma 83.8% | EKVX NSCLC 66.4% | SN12C renal 65.4% | UO-31 renal 34.4% | TK-10 renal 106% | ACHN renal 57.3% | CAKI-1 renal 77.8% | A498 renal 115% | MOLT-4 leukemia 35.5%
active: CCRF-CEM leukemia 0.746%

COc1ccc(N=Nc2c(N)nn3c(-c4ccc5c(c4)C=S=C5)ccnc23)cc1
inactive: SK-MEL-2 melanoma 93.4% | EKVX NSCLC 33.9% | SN12C renal 39% | UO-31 renal 16.4% | TK-10 renal 82.4% | ACHN renal 31.6% | CAKI-1 renal 34% | A498 renal 144% | CCRF-CEM leukemia 10.1% | MOLT-4 leukemia 32.9%

COC(=O)c1cccc(Oc2ccc(NC(=O)Nc3cc(C(F)(F)F)ccc3F)cc2)c1
inactive: SK-MEL-2 melanoma 73.1% | EKVX NSCLC 60.9% | SN12C renal 75.7% | UO-31 renal 73.9% | TK-10 renal 88.5% | ACHN renal 56.4% | CAKI-1 renal 62.4% | A498 renal 94.9% | CCRF-CEM leukemia 65% | MOLT-4 leukemia 64.7%

Nc1nn2c(-c3cc4cc(Br)ccc4oc3=O)ccnc2c1N=Nc1ccc(S(N)(=O)=O)cc1
inactive: SK-MEL-2 melanoma 94.6% | EKVX NSCLC 91.9% | SN12C renal 74% | UO-31 renal 76.6% | TK-10 renal 114% | ACHN renal 95.7% | CAKI-1 renal 81% | A498 renal 149% | CCRF-CEM leukemia 82.3% | MOLT-4 leukemia 89.9%

C[C@H]1[C@@H](CC(=O)N[C@@H](Cc2coc3ccccc23)B(O)O)O[C@@H]2OC3(C)CC[C@H]4[C@H](C)CC[C@@H]1[C@@]24O3
inactive: EKVX NSCLC 28.2% | UO-31 renal 12.4% | CAKI-1 renal 15.5% | A498 renal 44.5% | MOLT-4 leukemia 14.2%
active: SK-MEL-2 melanoma -20.7% | SN12C renal 6% | TK-10 renal 1.76% | ACHN renal 6.94% | CCRF-CEM leukemia -0.752%

COc1ccc(NC(=O)NN2C(=O)c3ccccc3N(C)C2c2ccc(OC)cc2)cc1 (stereo not given)
inactive: SK-MEL-2 melanoma 95.3% | EKVX NSCLC 100% | SN12C renal 103% | UO-31 renal 75.3% | TK-10 renal 97.2% | ACHN renal 106% | CAKI-1 renal 92.7% | A498 renal 108% | CCRF-CEM leukemia 98.7% | MOLT-4 leukemia 96.4%

S=C(NCCc1ccccc1)Nc1ccc(OCc2nc3ccc(Cl)cc3[nH]2)cc1
active: CCRF-CEM leukemia 9.55%
inactive: SK-MEL-2 melanoma 16.5% | EKVX NSCLC 33.1% | SN12C renal 11.6% | UO-31 renal 13.9% | TK-10 renal 62.4% | ACHN renal 14% | CAKI-1 renal 25.2% | A498 renal 95.6% | MOLT-4 leukemia 13.8%

COc1ccc2[nH]c(O)c(N=Nc3nc(-c4ccccc4)cs3)c2c1
active: SN12C renal 2.85% | UO-31 renal 4.1% | ACHN renal -16.5% | A498 renal -34.8%
inactive: SK-MEL-2 melanoma 83.7% | EKVX NSCLC 14.4% | TK-10 renal 25.5% | CAKI-1 renal 14% | CCRF-CEM leukemia 44% | MOLT-4 leukemia 42.5%

O=C(N/N=C/c1ccc(-c2cccc([N+](=O)[O-])c2)s1)c1[nH]c2ccc(Br)cc2c1-c1ccccc1
inactive: SK-MEL-2 melanoma 84.4% | EKVX NSCLC 94.7% | SN12C renal 91.4% | UO-31 renal 82.1% | TK-10 renal 101% | ACHN renal 87.3% | CAKI-1 renal 90.4% | A498 renal 132% | CCRF-CEM leukemia 91% | MOLT-4 leukemia 69.3%

ClC(Cn1ncc2c(Nc3cccc(Br)c3)nc(SCCN3CCOCC3)nc21)c1ccc(Br)cc1 (stereo not given)
inactive: EKVX NSCLC 16.5% | SN12C renal 26.2% | TK-10 renal 40.9% | A498 renal 31.7%
active: SK-MEL-2 melanoma -11.9% | UO-31 renal -65.7% | ACHN renal 7.98% | CAKI-1 renal -28% | CCRF-CEM leukemia -6.03% | MOLT-4 leukemia -34.3%
